According to PubChem BioAssay (NCATS):
Inconclusive results are not listed. Entries that show only a call come without a potency. Active and inactive are the calls of the source. Calls follow the shape of the dose curve; as a rule, active = well fitted curve in the direction sought with a large enough effect; inconclusive = small, poorly fitted or top-dose-only effect, or another doubt; inactive = no such curve, though single readings can be large; an effect the other way counts as inactive or inconclusive.

Assays:
[1] = target: Ubiquitin carboxyl-terminal hydrolase 1 (Homo sapiens) (UniProt O94782); experiment: Inhibitors of USP1/UAF1: Pilot qHTS (AID 504865);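 also: rhodamine fluorescence freed from ubiquitin-rhodamine substrate followed over time; top concentration of the series differs between compounds; nearly all actives have a fitted effect of over 35% in size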
How it was run: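 1nM USP1/UAF1 + cpd, 15 min RT; start w/ Ub-Rho 150nM final; kinetic FL 480/540 nm, 6 reads q60 s. Buffer 50mM HEPES pH 7.8, 0.5mM EDTA, 1mM TCEP, 0.01% Tween-20, 0.1 mg/ml BSA.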

[2] = S16 Schwann cell viability assay (CellTiter-Glo assay) (AID 624031); also: nearly all actives have a fitted effect of over 70% in size; also: potency is read from the fitted curve at half-maximal effect
How it was run: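 CellTiter-Glo ATP luminescence counter-screen in untransfected S16 rat Schwann cells, 24h compound exposure at 37 degree Celsius after overnight seeding (500-750 cells/well); response scaled between cell-free wells and DMSO (0% activity), curves classed by r2 and magnitude.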

7G8 = experiment: qHTS profiling for inhibitors of Plasmodium falciparum proliferation (AID 504749); also: nearly all actives have a fitted effect of over 60% in size; also: potency is read from the fitted curve at half-maximal effect; conditions: P. falciparum in erythrocytes, SYBR Green DNA, 72 h; series mostly up to 28.7 µM
How it was run: (§1)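 P. falciparum-infected erythrocytes (0.3% parasitemia, 2.5% hematocrit final) were exposed to compounds for 72 h at 37 C in 5% CO2, then lysed with SYBR Green buffer overnight at room temperature; parasite DNA fluorescence was normalized to artemisinin and DMSO controls.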

AA1029 = experiment: as above; conditions: P. falciparum in erythrocytes, SYBR Green DNA, 72 h; series mostly up to 28.7 µM
How it was run: as §1

C2A = experiment: as above; conditions: P. falciparum in erythrocytes, SYBR Green DNA, 72 h; series mostly up to 28.7 µM
How it was run: as §1

CP191 = experiment: as above; conditions: P. falciparum in erythrocytes, SYBR Green DNA, 72 h; series mostly up to 28.7 µM
How it was run: as §1

CP211 = experiment: as above; conditions: P. falciparum in erythrocytes, SYBR Green DNA, 72 h; series mostly up to 28.7 µM
How it was run: as §1

CP217 = experiment: as above; conditions: P. falciparum in erythrocytes, SYBR Green DNA, 72 h; series mostly up to 28.7 µM
How it was run: as §1

CP237 = experiment: as above; conditions: P. falciparum in erythrocytes, SYBR Green DNA, 72 h; series mostly up to 28.7 µM
How it was run: as §1

CP250 = experiment: as above; conditions: P. falciparum in erythrocytes, SYBR Green DNA, 72 h; series mostly up to 28.7 µM
How it was run: as §1

CP256 = experiment: as above; conditions: P. falciparum in erythrocytes, SYBR Green DNA, 72 h; series mostly up to 28.7 µM
How it was run: as §1

CP315 = experiment: as above; conditions: P. falciparum in erythrocytes, SYBR Green DNA, 72 h; series mostly up to 28.7 µM
How it was run: as §1

DIV17 = experiment: as above; conditions: P. falciparum in erythrocytes, SYBR Green DNA, 72 h; series mostly up to 28.7 µM
How it was run: as §1

DIV30 = experiment: as above; conditions: P. falciparum in erythrocytes, SYBR Green DNA, 72 h; series mostly up to 28.7 µM
How it was run: as §1

ICS = experiment: as above; conditions: P. falciparum in erythrocytes, SYBR Green DNA, 72 h; series mostly up to 28.7 µM
How it was run: as §1

JCK = experiment: as above; conditions: P. falciparum in erythrocytes, SYBR Green DNA, 72 h; series mostly up to 28.7 µM
How it was run: as §1

P94_40 = experiment: as above; conditions: P. falciparum in erythrocytes, SYBR Green DNA, 72 h; series mostly up to 28.7 µM
How it was run: as §1

PC15 = experiment: as above; conditions: P. falciparum in erythrocytes, SYBR Green DNA, 72 h; series mostly up to 28.7 µM
How it was run: as §1

PC49 = experiment: as above; conditions: P. falciparum in erythrocytes, SYBR Green DNA, 72 h; series mostly up to 28.7 µM
How it was run: as §1

TAB113 = experiment: as above; conditions: P. falciparum in erythrocytes, SYBR Green DNA, 72 h; series mostly up to 28.7 µM
How it was run: as §1

Sequence of Ubiquitin carboxyl-terminal hydrolase 1 (Homo sapiens) (O94782 whole entry, looked up): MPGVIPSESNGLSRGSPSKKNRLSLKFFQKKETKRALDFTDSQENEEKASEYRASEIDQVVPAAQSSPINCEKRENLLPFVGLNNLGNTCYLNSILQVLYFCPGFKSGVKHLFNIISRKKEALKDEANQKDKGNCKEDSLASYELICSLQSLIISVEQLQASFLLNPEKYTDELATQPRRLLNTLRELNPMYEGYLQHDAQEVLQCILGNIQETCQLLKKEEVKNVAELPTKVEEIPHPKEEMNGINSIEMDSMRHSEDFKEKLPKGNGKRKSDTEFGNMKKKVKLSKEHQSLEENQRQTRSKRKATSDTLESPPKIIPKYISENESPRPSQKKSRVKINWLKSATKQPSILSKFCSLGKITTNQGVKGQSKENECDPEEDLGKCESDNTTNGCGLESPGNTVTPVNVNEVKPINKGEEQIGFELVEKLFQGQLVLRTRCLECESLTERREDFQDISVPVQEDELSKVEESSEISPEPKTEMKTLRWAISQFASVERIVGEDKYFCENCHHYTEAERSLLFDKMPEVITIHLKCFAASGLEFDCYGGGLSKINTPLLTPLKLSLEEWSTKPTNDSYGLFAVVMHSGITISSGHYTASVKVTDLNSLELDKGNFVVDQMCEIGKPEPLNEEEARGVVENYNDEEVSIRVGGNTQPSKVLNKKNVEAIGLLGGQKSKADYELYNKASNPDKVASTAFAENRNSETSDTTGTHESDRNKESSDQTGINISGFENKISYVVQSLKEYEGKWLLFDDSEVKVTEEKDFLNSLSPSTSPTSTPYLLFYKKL

SMILES	Potency [1]	Potency [2]	Potency (7G8)	Potency (AA1029)	Potency (C2A)	Potency (CP191)	Potency (CP211)	Potency (CP217)	Potency (CP237)	Potency (CP250)	Potency (CP256)	Potency (CP315)	Potency (DIV17)	Potency (DIV30)	Potency (ICS)	Potency (JCK)	Potency (P94_40)	Potency (PC15)	Potency (PC49)	Potency (TAB113)
OC[C@H](S)CS	inactive	36.1 µM (active)	0.891 µM (active)	10 µM (active)	inactive	inactive	inactive	inactive	2.24 µM (active)	inactive	inactive	inactive	3.38 µM (active)	inactive	2.24 µM (active)	10 µM (active)	inactive	3.16 µM (active)	inactive	inactive
CCc1ccc2c(c1)N(C[C@H](C)CN(C)C)c1ccccc1S2	–	28.7 µM (active)	10 µM (active)	–	–	–	–	–	–	–	–	inactive	6.01 µM (active)	–	7.94 µM (active)	–	–	inactive	–	–
N[C@H](COP(=O)(O)O)C(=O)O	inactive	inactive	inactive	inactive	inactive	inactive	inactive	inactive	inactive	inactive	inactive	inactive	inactive	inactive	inactive	inactive	inactive	inactive	inactive	inactive
C(=C/c1ccccc1)/CN1CCN(C(c2ccccc2)c2ccccc2)CC1	inactive	–	–	inactive	inactive	inactive	inactive	inactive	3.55 µM (active)	inactive	inactive	inactive	inactive	inactive	7.94 µM (active)	inactive	inactive	inactive	inactive	inactive
C[N+]1(C)[C@@H]2CC(OC(=O)[C@@H](CO)c3ccccc3)C[C@@H]1[C@H]1O[C@H]12 (stereo not given in full)	inactive	inactive	inactive	inactive	inactive	inactive	inactive	inactive	inactive	inactive	inactive	inactive	inactive	inactive	inactive	inactive	inactive	inactive	inactive	inactive
CC(=O)N1CCN(c2ccc(OC[C@@H]3CO[C@@](Cn4ccnc4)(c4ccc(Cl)cc4Cl)O3)cc2)CC1	–	inactive	11.2 µM (active)	inactive	inactive	inactive	inactive	inactive	inactive	inactive	inactive	–	–	inactive	–	inactive	inactive	–	inactive	inactive
Cc1nnc(SCC2=C(C(=O)O)N3C(=O)[C@@H](NC(=O)Cn4cnnn4)[C@@H]3SC2)s1	inactive	–	–	–	–	–	–	–	–	–	–	–	–	–	–	–	–	–	–	–
COc1cc2nc(N(C)CCCNC(=O)[C@@H]3CCCO3)nc(N)c2cc1OC	inactive	inactive	inactive	inactive	inactive	inactive	inactive	inactive	inactive	inactive	inactive	inactive	inactive	inactive	inactive	inactive	inactive	inactive	inactive	inactive
